From PubChem BioAssay (Tox21)
“And” between values parts separate entries of the source, which are not always exact repeats. Equal values may be shown once. Records with an inconclusive call do not appear. A call without a number means that no potency is given here. More than one record can exist for a structure, and the calls need not agree. The source made the active and inactive calls. Unless noted, the call rests on the fitted dose curve; in most records, active means well fitted curve in the direction sought with a large enough effect in the repeat runs; inconclusive means weak or mixed curves; inactive means no such curve, though single readings can be large; an effect the other way counts as inactive or inconclusive.

What was measured:
[1] = qHTS assay for small molecules that induce genotoxicity in human embryonic kidney cells expressing luciferase-tagged ATAD5 (AID 651632); further: nearly all actives have a fitted effect of over 15% in size
In short: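 Test compounds were delivered by pin tool onto HEK293T reporter cells (2,000/well) expressing ATAD5 fused to luciferase. After 16 hr at 37C, 5% CO2, Amplite was added for 30 min at room temperature and luminescence was measured.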

[2] = qHTS assay for small molecules that induce genotoxicity in human embryonic kidney cells expressing luciferase-tagged ATAD5 - cell viability (AID 651634; calls by dose curve; further: nearly all actives have a fitted effect of over 25% in size; further: potency means the concentration at half of the fitted maximal effect)
In short: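 Quantitative high-throughput format. HEK293T cells expressing ATAD5 fused to luciferase were plated at 2,000 cells/well and treated 15.5 hr with compound versus DMSO. Viability was determined by fluorescent live-cell protease substrate, 30 min at 37C.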

[3] = qHTS assay for small molecule disruptors of the mitochondrial membrane potential - cell viability (AID 720634; calls by dose curve; further: nearly all actives have a fitted effect of over 20% in size; further: potency means the concentration at half of the fitted maximal effect)
In short: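 Same-well counter-screen: following the MMP dye addition, CellTiter-Glo was added to 1 hr compound-treated HepG2 cells and luminescence read after 30 min at room temperature.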

[4] = qHTS assay for small molecule disruptors of the mitochondrial membrane potential (AID 720635); further: potency means the concentration at half of the fitted maximal effect
In short: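 Mitochondrial membrane potential tracked with Mito-MPS dye, red aggregates (ex 540/em 590 nm) against green monomers (ex 490/em 535 nm). Compound treatment 1 hr at 37C, dye 30 min in HepG2.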

[5] = qHTS assay to test for compound auto fluorescence at 590 nm (red) in HepG2 cells (AID 720674)
In short: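 We screened compounds on adherent HepG2 cells, incubating them for an hour at 37 C in 5% CO2 before reading emission at 590 nm under 540 nm excitation; values reflect equivalence to Rose Bengal sodium fluorescence.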

[6] = qHTS assay to test for compound auto fluorescence at 535 nm (green) in HepG2 cells (AID 720675)
[7] = qHTS assay to test for compound auto fluorescence at 460 nm (blue) in HEK293 cells (AID 720678)
In short: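 Cells were seeded and left to adhere for 4-5 hr at 37C. Compounds were then pin-transferred. After an overnight incubation at 37C under 5% CO2, intrinsic fluorescence at 405/460 nm was measured and referenced to triamterene.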

[8] = qHTS assay to test for compound auto fluorescence at 590 nm (red) in HEK293 cells (AID 720679)
In short: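 Each well held 2,000 HEK293 cells in medium containing 10% dialyzed FBS. Following 4-5 hr attachment at 37C, 23 nL test compound or DMSO was added; plates sat overnight, and red fluorescence (540/590nm) was recorded.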

[9] = qHTS assay to test for compound auto fluorescence at 535 nm (green) in HEK293 cells (AID 720680)
[10] = qHTS assay to test for compound auto fluorescence at 460 nm (blue) in HEK293 cell free culture (AID 720681)
In short: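 Blue fluorescence (Ex 405/Em 460 nm, triamterene-equivalent) was read immediately after pin transfer of compound or DMSO into medium (DMEM, 10% FBS) without cells.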

[11] = qHTS assay to test for compound auto fluorescence at 535 nm (green) in HEK293 cell free culture (AID 720682)
In short: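 No cells present: wells hold DMEM supplemented with 10% FBS, into which compound or vehicle is pinned. Green emission is then recorded (485 nm excitation, 535 nm emission) and scaled to fluorescein.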

[12] = qHTS assay to test for compound auto fluorescence at 590 nm (red) in HEK293 cell free culture (AID 720683)
In short: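 Red-channel autofluorescence of compounds in culture medium (DMEM, 10% FBS), no cells, measured at 540/590 nm. Rose Bengal sodium is the reference fluorophore for equivalence.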

[13] = qHTS assay to test for compound auto fluorescence at 460 nm (blue) in HepG2 cell free culture (AID 720685)
In short: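 Cell-free plates of MEM plus 10% FBS received 23 nL compound or DMSO vehicle; blue-channel (405/460 nm) intensity scored against triamterene as reference fluorophore.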

[14] = qHTS assay to test for compound auto fluorescence at 535 nm (green) in HepG2 cell free culture (AID 720686)
[15] = qHTS assay to test for compound auto fluorescence at 460 nm (blue) in HepG2 cells (AID 720687)
In short: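 Blue-channel autofluorescence (Ex/Em 405/460 nm, triamterene-equivalent) was measured after 1 hr compound exposure at 37 C, 5% CO2. Cells were HepG2, plated overnight at 37 C in MEM plus 10% FBS.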

[16] = target: Glucocorticoid receptor (Homo sapiens) (UniProt P04150); experiment: qHTS assay to identify small molecule agonists of the glucocorticoid receptor (GR) signaling pathway (AID 720691; active means well fitted activation curve with a large enough effect in the signal ratio in the repeat runs, not every such curve was filed as active; the % refers to the signal ratio)
Chain of Glucocorticoid receptor (Homo sapiens) (P04150 whole entry, looked up): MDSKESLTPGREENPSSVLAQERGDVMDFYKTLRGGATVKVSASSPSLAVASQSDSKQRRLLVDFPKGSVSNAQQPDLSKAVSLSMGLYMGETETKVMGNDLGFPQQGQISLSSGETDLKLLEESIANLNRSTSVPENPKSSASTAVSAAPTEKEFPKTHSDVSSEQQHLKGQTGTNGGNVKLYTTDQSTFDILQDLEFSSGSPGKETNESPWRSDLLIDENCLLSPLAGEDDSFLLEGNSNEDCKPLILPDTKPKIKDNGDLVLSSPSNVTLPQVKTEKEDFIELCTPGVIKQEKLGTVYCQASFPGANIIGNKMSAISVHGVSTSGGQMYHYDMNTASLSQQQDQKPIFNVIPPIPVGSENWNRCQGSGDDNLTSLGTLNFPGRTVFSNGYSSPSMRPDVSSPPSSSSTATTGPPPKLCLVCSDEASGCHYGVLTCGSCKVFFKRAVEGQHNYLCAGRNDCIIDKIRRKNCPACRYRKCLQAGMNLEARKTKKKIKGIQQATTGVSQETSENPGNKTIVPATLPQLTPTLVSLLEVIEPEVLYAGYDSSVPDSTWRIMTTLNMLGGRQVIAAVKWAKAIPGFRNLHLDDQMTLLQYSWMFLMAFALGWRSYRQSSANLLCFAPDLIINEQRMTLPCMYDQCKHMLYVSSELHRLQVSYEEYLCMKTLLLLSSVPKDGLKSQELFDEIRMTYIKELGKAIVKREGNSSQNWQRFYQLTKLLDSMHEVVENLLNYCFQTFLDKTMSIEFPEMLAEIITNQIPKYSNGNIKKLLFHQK
In short: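 A HeLa cervical cancer line expressing GR and a glucocorticoid response element-driven beta-lactamase gene is treated with compounds for 18 h; LiveBLAzer B/G FRET substrate is then applied and fluorescence read.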

[17] = target: Glucocorticoid receptor (Homo sapiens) (UniProt P04150); experiment: qHTS assay to identify small molecule antagonists of the glucocorticoid receptor (GR) signaling pathway (AID 720692; active means well fitted inhibition curve with a large enough effect in the signal ratio in the repeat runs, not every such curve was filed as active; the % refers to the signal ratio; further: potency means the concentration at half of the fitted maximal effect)
In short: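 GRE-bla HeLa line, dex-stimulated (5 nM final). Compound exposure 18 h, 37 C. Beta-lactamase FRET read after 2 h RT substrate.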

[18] = qHTS assay for small molecule agonists of the p53 signaling pathway - cell viability (AID 651633; calls by dose curve; further: nearly all actives have a fitted effect of over 30% in size; further: potency means the concentration at half of the fitted maximal effect)
In short: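 Viability counter-read: CellTiter-Glo luminescence (30 min, room temperature) in the same p53RE-bla plates. These plates had been exposed to compounds for 16 h at 37 C.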

[19] = qHTS assay to test for compound auto fluorescence at 590 nm (red) in HepG2 cell free culture (AID 720684)
In short: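 Cell-free; medium MEM + 10% FBS; compound or DMSO added by pintool; read Ex 540/Em 590 nm; Rose Bengal sodium as red reference fluorophore.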

Row | Structure (SMILES) | Potency [1] | Potency [2] | Potency [3] | Potency [4] | Potency [5] | Potency [6] | Potency [7] | Potency [8] | Potency [9] | Potency [10] | Potency [11] | Potency [12] | Potency [13] | Potency [14] | Potency [15] | Potency [16] | Potency [17] | Potency [18] | Potency [19]
1 | CC(=O)CCC(=O)O | inactive | inactive | inactive | inactive | inactive | inactive | inactive | inactive | inactive | inactive | inactive | inactive | inactive | inactive | inactive | inactive | inactive |  | 
2 | O=CC(=O)c1ccccc1 |  | inactive | inactive |  | inactive | inactive | inactive |  | inactive | inactive | inactive | inactive |  | inactive | inactive | inactive | inactive | inactive | 
3 | CCCCCCc1ccc(O)cc1O | inactive | inactive |  | 5.96 µM (active) and 4.87 µM (active) and 6.86 µM (active) | inactive | inactive | inactive |  | inactive | inactive | inactive | inactive | inactive | inactive | inactive | inactive | inactive and 49 µM (active) | inactive and 54.6 µM (active) and 61.1 µM (active) | 
4 | C1=CC2C3C=CC(C3)C2C1 (stereo not given) | inactive | inactive | inactive |  | inactive | inactive | inactive |  | inactive | inactive | inactive | inactive | inactive | inactive | inactive | inactive |  | inactive | inactive
5 | COc1ccc2cc(S(=O)(=O)N[C@H](CC(=O)N[C@H](Cc3ccc(CN4[C@H](C)CCC[C@@H]4C)cc3)C(=O)N(C)C(C)C)c3ccc4c(c3)OCO4)ccc2c1 | inactive | 57.9 µM (active) | inactive | 10.3 µM (active) | inactive | inactive | inactive |  | inactive | inactive | inactive | inactive | inactive | inactive | inactive |  |  |  | inactive
6 | O=C1NS(=O)(=O)c2ccccc21 |  | inactive | inactive | inactive | inactive | inactive | inactive | inactive | inactive | inactive | inactive | inactive |  | inactive | inactive |  |  |  | inactive
7 | C=C(C)C(=O)OCC(C)O (stereo not given) | inactive | inactive | inactive |  | inactive | inactive | inactive | inactive | inactive | inactive | inactive | inactive | inactive | inactive | inactive | inactive | inactive | inactive | inactive
8 | CC(C)c1c(C(=O)Nc2ccccc2)c(-c2ccccc2)c(-c2ccc(F)cc2)n1CC[C@@H](O)C[C@@H](O)CC(=O)O |  |  | inactive |  | inactive | inactive | inactive | inactive | inactive | inactive | inactive | inactive | inactive | inactive | inactive | inactive |  |  | 
9 | COc1ccc(CN(CCN(C)C)c2ccccn2)cc1 |  | inactive |  |  | inactive | inactive | inactive | inactive | inactive | inactive | inactive | inactive | inactive | inactive | inactive | inactive | inactive |  | 
10 | CC/C(=C(\c1ccccc1)c1ccc(OCCN(C)C)cc1)c1ccccc1 |  | 29.8 µM (active) and 61.5 µM (active) | 54.8 µM (active) and 61.1 µM (active) |  | inactive | inactive | inactive |  | inactive | inactive | inactive | inactive | inactive | inactive | inactive |  |  | 54.5 µM (active) [middle of 5 runs] | 
11 | CCCC[P+](CCCC)(CCCC)CCCC |  | inactive | inactive | inactive | inactive | inactive | inactive |  | inactive | inactive | inactive | inactive | inactive | inactive | inactive | inactive | inactive | inactive | 
12 | C1CCC(C(CC2CCCCN2)C2CCCCC2)CC1 (stereo not given) | inactive | 26.6 µM (active) |  | 5.96 µM (active) | inactive | inactive | inactive |  | inactive | inactive | inactive | inactive |  | inactive | inactive |  |  | 23.7 µM (active) | inactive
13 | CN[C@H]1CC[C@@H](c2ccc(Cl)c(Cl)c2)c2ccccc21 | inactive | inactive | inactive |  | inactive | inactive | inactive |  | inactive | inactive | inactive | inactive |  | inactive | inactive | inactive |  | 29.8 µM (active) | inactive
